The panel holds about 83,000 compounds, 20% with a hit somewhere; the sample as a whole holds those more often.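 The test compound was applied at a single concentration to cells in 96-well plates for 48 hours, and percent growth was recorded.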 A number with no mark means an inactive call. The source made the active and inactive calls. Rule for the calls: active = growth percent below 10; inactive = the rest.
Each compound was assayed on CCRF-CEM leukemia (assay: NCI-60 one-dose screen, 48 h (100 = growth as untreated, 0 = no growth, -100 = all killed)). Settings: 10 µM unless noted.
With `O=C(COc1ccc(NC(=O)Nc2ccc(Cl)cc2)cc1)N/N=C/c1ccccc1` the growth was -13.7% (active). For `COc1cc(/C=C/C(=O)c2ccccc2)ccc1Oc1nc(Nc2ccc(F)cc2)nc(N(C)C)n1`, the growth was 9.17% (active). Work on `CN(C)CCCNC(=O)c1cc(NC(=O)c2cc(NC(=O)c3ccc(/C=C/c4ccccc4)cc3)cn2C)cn1C` yielded a growth of 22.9%. `COc1ccc(C(=O)/C=C/c2ccc(Oc3nc(Nc4ccc(F)cc4)nc(N(C)C)n3)c(OC)c2)cc1` showed a growth of 19.2%. With `CN(C)CCOc1ccc(C(=O)C2[C@H](c3ccc(Cl)cc3)[C@@H](c3ccccc3)NC23C(=O)Nc2ccc(Br)cc23)cc1` (stereo partly drawn) the growth was 43.9%. With `COc1ccc(-c2ccc(SCC(=O)NCCc3ccc(S(N)(=O)=O)cc3)nn2)cc1` the growth was 66%. `Cc1nc(Nc2ncc(C(=O)Nc3c(C)cccc3Cl)s2)cc(N2CCN(CCCNC(=O)COc3ccc(C4CCC(=O)NC4=O)cc3)CC2)n1` (stereo not drawn) gave a growth of 95.1%. Work on `C=C1CCC2C3(C)COC(c4ccc(F)cc4)OC3CCC2(C)C1C/C=C1/C(=O)OCC1O` (stereo not drawn) yielded a growth of 11.4%. Compound `O=c1onc(-c2cc3ccccc3nc2Cl)n1-c1cccc2ccccc12` has a growth of 33%. For `O=C1NC(=O)/C(=C/c2ccccc2OCc2cc3ccccc3nc2Cl)S1`, the growth was 53.9%. For `O=C(COc1ccc(NC(=O)Nc2ccc(Cl)c(Cl)c2)cc1)N=Nc1c(O)[nH]c2ccc(Br)cc12`, the growth was 9.52% (active). Work on `COc1cccc(/C=C/c2nc3ccccc3c(=O)n2CC(=O)Nc2ccc(Cl)cc2)c1` yielded a growth of 86.1%. For `COc1ccc(C(=O)/C=C/c2cccc(Cl)c2)cc1S(N)(=O)=O`, the growth was 6.96% (active). `COc1cc(C2CC(c3cc(OC)c(OC)c(OC)c3)=NN2c2ccccc2)ccc1OCc1ccc(C)cc1` (stereo not drawn) was tested, and the growth was 106%. `CCOP(=O)(OCCCl)c1nc(-c2ccc(C)cc2)oc1NCc1ccccc1` (stereo not drawn) gave a growth of 72.4%. In the case of `Cc1ccccc1[C@H]1C(C(=O)c2ccc(Cl)cc2)C2(N[C@@H]1c1ccccc1)C(=O)Nc1ccccc12` (stereo partly drawn), the growth is reported as -13.8% (active). For `Cc1ccccc1[C@H]1C(C(=O)c2ccc(Cl)cc2)C2(N[C@@H]1c1ccccc1)C(=O)Nc1ccc(Br)cc12` (stereo partly drawn), the growth was 5.11% (active). For `Cc1cc(=O)oc2cc(OCCOc3ccc(/C=C/C(=O)Nc4ccccc4N)cc3)ccc12`, the growth was 6.51% (active). For `COc1cccc(/C=C/C(=O)c2ccc(OC)c(S(N)(=O)=O)c2)c1`, the growth was 2.26% (active). `Cn1cc(NC(=O)c2cc(NC(=O)c3ccc(/C=C/c4ccccc4)cc3)cn2C)cc1C(=O)NCCCN1CCOCC1` was tested, and the growth was -8.72% (active). With `CN1CCN(Cc2ccc(C(=O)Nc3cccc(C#Cc4cccc5[nH]nc(N)c45)c3)cc2C(F)(F)F)CC1` the growth was -20% (active). With `CCCn1cc(-c2nc(Nc3ccc(C(=O)NCCCCNc4cccc5c4C(=O)N(C4CCC(=O)NC4=O)C5=O)cc3)nc3[nH]ccc23)cn1` (stereo not drawn) the growth was -15.1% (active). `COc1c(F)ccc(C(=O)Nc2ccc3nc(NC(=O)C4CCCN(S(=O)(=O)c5ccc(C(F)(F)F)cc5)C4)sc3c2)c1F` (stereo not drawn) showed a growth of 89.5%. In the case of `Cn1nc(C(F)(F)F)cc1-c1cc(Cl)c(COc2ccc(Cl)cc2)c(-c2ccc(Cl)c(C(F)(F)F)c2)c1O`, the growth is reported as -34.3% (active). With `COc1ccc(C(=O)/C=C/c2ccccc2Br)cc1S(N)(=O)=O` the growth was 6.96% (active). For `COc1ccc2c(c1)c(/C=N/Nc1ccc3ccccc3n1)cn2C`, the growth was 10.8%. Work on `COc1c(F)ccc(C(=O)Nc2ccc3nc(NC(=O)C4CCCN(S(=O)(=O)c5ccc(Br)c(F)c5)C4)sc3c2)c1F` (stereo not drawn) yielded a growth of 87.4%. `COc1cc(OC)cc(-c2cc3ccc(N(C)C)cc3c(=O)[nH]2)c1` was tested, and the growth was 15.5%. With `Clc1cccc(-c2ccc(OCCCN3CCN(c4ccncc4)CC3)cc2)c1` the growth was -28.7% (active). With `CC12CC[C@@H]3[C@]4(C)COC(c5cn[nH]c5-c5ccc(Br)cc5)O[C@@H]4CC[C@@]3(C)[C@@H]1CC(C1=CCOC1=O)O2` (stereo partly drawn) the growth was 51.4%. With `CC12CC[C@@H]3[C@]4(C)COC(c5cn[nH]c5-c5cccc(Cl)c5)O[C@@H]4CC[C@@]3(C)[C@@H]1CC(C1=CCOC1=O)O2` (stereo partly drawn) the growth was 25.5%. For `CCCSc1nc(Nc2ccc(S(N)(=O)=O)cc2)c(C#N)c(-c2ccc(Cl)cc2)n1`, the growth was 81.4%. `COc1ccc(-c2nc3ccc(C(=O)NN4C(=O)c5ccc([N+](=O)[O-])cc5C4=O)cc3[nH]2)cc1` showed a growth of 83.3%.

From PubChem BioAssay (NCI)
